Source: publication PMC4336329 (PLoS ONE, 2015)
Screen size: about 310,000 compounds; about 14,000 (4.5%) showed an effect of 50% or more. Effects have a minus sign here. This is one part of a sample in which strong results are shown more often than they occur.

Target: human ether-à-go-go-related gene (hERG) potassium channel (human, UniProt Q12809)
Assay: primary screen, population patch clamp on CHO cells stably expressing hERG; higher = less effect of the substance
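Also: peak tail current of the secondary pulse compared with the same well before compound.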

Sequence of human ether-à-go-go-related gene (hERG) potassium channel (Q12809 whole entry, looked up): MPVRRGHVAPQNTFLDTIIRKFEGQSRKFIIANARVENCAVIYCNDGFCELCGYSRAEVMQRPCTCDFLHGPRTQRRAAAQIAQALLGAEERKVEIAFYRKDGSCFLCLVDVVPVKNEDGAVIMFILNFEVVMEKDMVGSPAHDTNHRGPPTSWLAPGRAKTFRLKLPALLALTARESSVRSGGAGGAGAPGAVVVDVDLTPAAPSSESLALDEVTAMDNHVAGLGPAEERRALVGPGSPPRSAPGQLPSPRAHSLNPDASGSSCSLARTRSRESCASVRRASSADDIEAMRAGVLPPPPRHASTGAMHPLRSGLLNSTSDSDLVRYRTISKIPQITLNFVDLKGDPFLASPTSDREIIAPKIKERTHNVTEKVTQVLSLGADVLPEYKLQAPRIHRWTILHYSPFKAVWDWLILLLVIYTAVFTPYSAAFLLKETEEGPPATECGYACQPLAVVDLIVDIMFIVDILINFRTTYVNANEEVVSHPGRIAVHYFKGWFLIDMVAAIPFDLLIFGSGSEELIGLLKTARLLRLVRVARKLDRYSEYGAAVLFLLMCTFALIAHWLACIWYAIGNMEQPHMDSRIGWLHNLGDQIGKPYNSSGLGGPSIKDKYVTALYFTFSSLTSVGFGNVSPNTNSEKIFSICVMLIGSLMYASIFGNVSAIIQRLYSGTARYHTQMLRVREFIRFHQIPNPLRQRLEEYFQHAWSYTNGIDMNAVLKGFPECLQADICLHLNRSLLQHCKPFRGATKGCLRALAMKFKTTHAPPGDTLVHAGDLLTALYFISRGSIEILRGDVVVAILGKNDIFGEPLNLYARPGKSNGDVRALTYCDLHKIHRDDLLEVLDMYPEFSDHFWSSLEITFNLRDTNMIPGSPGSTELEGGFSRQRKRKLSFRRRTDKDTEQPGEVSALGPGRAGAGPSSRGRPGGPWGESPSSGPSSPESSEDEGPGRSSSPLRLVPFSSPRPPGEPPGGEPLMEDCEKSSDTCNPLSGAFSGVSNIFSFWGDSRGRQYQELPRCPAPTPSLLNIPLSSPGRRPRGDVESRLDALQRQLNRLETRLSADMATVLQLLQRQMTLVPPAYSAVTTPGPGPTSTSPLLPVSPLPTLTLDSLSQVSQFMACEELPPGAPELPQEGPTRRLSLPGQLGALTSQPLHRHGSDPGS

Row | SMILES | hERG current change (%, negative = inhibition) at 10uM
1 | Cc1nc(-c2ccccc2)sc1C(=O)CSc1ccc(F)cc1 | -7.92%
2 | Cc1cccc(C)c1NC(=O)CN(C)C(=O)c1ccc(-n2cncn2)c([N+](=O)[O-])c1 | -6.43%
3 | Cc1cccc(N2CCN(C(=O)c3ccc(CS(=O)Cc4cccc(Cl)c4)o3)CC2)c1C (centres unmarked) | -13.5%
4 | O=C(NCCCn1ccnc1)c1cccc(Cl)c1 | 0.459%
5 | Cl.O=C1CSC(c2ccc([N+](=O)[O-])cc2)N1CCN1CCCCC1 (centres unmarked) | -94.9%
6 | CCCNS(=O)(=O)c1ccc(OCC(=O)N2CCC(C(=O)OCC)CC2)cc1 | -12.6%
7 | c1ccc(C(c2ccccc2)N2CCN(c3ccc4ccccc4n3)CC2)cc1 | -3.18%
8 | COc1cc(/C=C/c2cc[n+](C)cc2)ccc1OCC(=O)Nc1ccc(Cl)c(Cl)c1.[I-] | -5.84%
9 | CCCc1cc2c(cc1NC(=O)c1ccccc1F)OCO2 | -11.3%
10 | CN1CCC(N(C)CC(O)c2ccccc2)CC1.O=C(O)C(=O)O (centres unmarked) | -6.05%
11 | O=C(O)c1cccc(S(=O)(=O)N2CCC(n3nnc4cc(C(F)(F)F)ccc43)CC2)c1 | 20.7%
12 | CCN1CCN(c2cc(C)c3cc(NC(=O)c4ccc5c(c4)OCO5)ccc3n2)CC1 | -38.6%
13 | COc1ccc(OCCCC(=O)OCC(=O)c2ccc3c(c2)NC(=O)CO3)cc1 | 15.7%
14 | O=C(NC(=S)Nc1ccc(S(=O)(=O)N2CCCC2)cc1)C1CC1 | -29.8%
15 | COc1ccc(C(=O)N2CCN(c3cnn(-c4ccccc4)c(=O)c3Cl)CC2)cc1 | -71.3%
16 | CSCCC(NC(=O)COc1ccccc1)C(=O)N(C)Cc1ccc(Cl)cc1Cl (centres unmarked) | -24.5%
17 | Cc1ccc(C2CC(c3ccccc3)=NN2c2ccccc2)o1 (centres unmarked) | 4.42%
18 | Cc1ccc(C(=O)N/N=C2\SCC(=O)N2c2cc(C)ccc2C)cc1 | 8.16%
19 | CCc1ccc(NC(=S)N2CCNC(=O)C2CC(=O)OC)cc1 (centres unmarked) | 7.17%
20 | CCCCN1C(=O)C(=O)N(CC(=O)N2N=C3/C(=C/c4ccco4)CCCC3C2c2ccco2)C1=O (centres unmarked) | -75%
21 | COc1ccc2cc(C#N)c(N3CCN(C(=O)c4ccccc4C)CC3)nc2c1 | -18.9%
22 | CC(=O)/C(N=Nc1nc2c([nH]1)c(=O)n(C)c(=O)n2C)=C(\C)O | 13.2%

Row | SMILES | hERG current change (%, negative = inhibition) at 10uM
23 | CCC(=O)OCCn1c(Br)nc2c1c(=O)[nH]c(=O)n2C | -0.796%
24 | Cc1cccc(NC(=O)c2ccc(NCCc3ccccc3)c([N+](=O)[O-])c2)c1 | 6.78%
25 | NNc1n[nH]c(=S)n1N | 15.2%
26 | CCOc1ccc(S(=O)(=O)N2CCC(C(=O)N3CCN(c4ccccc4)CC3)CC2)cc1 | -18%
27 | CCC(CC)C(=O)N1CC(=O)Nc2ccc(Br)cc2C1c1ccccc1 (centres unmarked) | -73.5%
28 | COc1ccc(C2(C)ON(c3ccccc3C(F)(F)F)C2=O)cc1 (centres unmarked) | 5.36%
29 | COc1ccccc1N1CCN(Cc2ccc(Cl)cc2Cl)CC1 | -12.7%
30 | Cn1c(SCc2ccc(Cl)cc2)nnc1-c1ccc2nonc2c1 | 0.685%
31 | COc1nc(N/N=C/c2ccccc2F)nc(N2CCCCC2)n1 | -15.6%
32 | Cc1cc(-c2ccccc2)nc(N2CCC(C(=O)NC(C)C)CC2)n1 | 4.06%
33 | CCOc1cc(C(=O)O/N=C(\N)c2ccc([N+](=O)[O-])cc2)cc(OCC)c1OCC | -16%
34 | COc1ccc(N2CCN(c3nc(NCCO)nc(N4CCOCC4)n3)CC2)cc1 | -1.07%
35 | Cc1ccc2nc3c(c(C(=O)O)c2c1)CCC3 | 2.29%
36 | Cc1nc(CCNC(=O)COc2ccccc2)cs1 | 17.2%
37 | O=C(/C=C/c1ccc(OC(F)F)cc1)OCC(=O)N1CCN(C(=O)c2ccco2)CC1 | -71%
38 | COc1ccc(NC(=O)[C@H](NC(=O)[C@@H]2Cc3ccccc3CN2)c2ccccc2)cc1 | -50.3%
39 | Cc1nn(C)c(C(=O)N/N=C/c2ccncc2)c1Cl | 7.35%
40 | COc1ccc(N(CC(O)Cn2c(C)nc3ccccc32)S(=O)(=O)c2ccc(C)cc2)cc1 (centres unmarked) | -11.5%
41 | COc1cccc(C2CC(c3c(F)cccc3Cl)n3nc(N)nc3N2)c1 (centres unmarked) | -2.6%
42 | O=C(NCc1ccc(F)cc1)c1cccc2c1C(=O)N(Cc1cccnc1)C2 | -61.8%
43 | CC(C)N1CCC(N2CCN(Cc3cc4c(cc3Cl)OCO4)CC2CCO)CC1 (centres unmarked) | -18.5%
44 | COc1ccc(C(=O)NCCC2=CCCCC2)cc1OC1CCN(C(C)C)CC1 | -78.1%
